Hits are enriched below; roughly 6.1% of the tested compounds scored in any of these assays.
D1 antagonist: Antagonist of Human D 1 Dopamine Receptor: qHTS; HEK293 TREx D1 cells, calcium flux, dopamine EC80; stronger effect = lower value; D(1A) dopamine receptor (Homo sapiens), P21728; 3.2% of 360,000 active; activity change, negative = inhibition, % at 10 µM; in the data active means activity change below about -30%; further: on the % scale 0 is the no-effect control and ±100 the full control effect
Target sequence (P21728 whole entry, looked up): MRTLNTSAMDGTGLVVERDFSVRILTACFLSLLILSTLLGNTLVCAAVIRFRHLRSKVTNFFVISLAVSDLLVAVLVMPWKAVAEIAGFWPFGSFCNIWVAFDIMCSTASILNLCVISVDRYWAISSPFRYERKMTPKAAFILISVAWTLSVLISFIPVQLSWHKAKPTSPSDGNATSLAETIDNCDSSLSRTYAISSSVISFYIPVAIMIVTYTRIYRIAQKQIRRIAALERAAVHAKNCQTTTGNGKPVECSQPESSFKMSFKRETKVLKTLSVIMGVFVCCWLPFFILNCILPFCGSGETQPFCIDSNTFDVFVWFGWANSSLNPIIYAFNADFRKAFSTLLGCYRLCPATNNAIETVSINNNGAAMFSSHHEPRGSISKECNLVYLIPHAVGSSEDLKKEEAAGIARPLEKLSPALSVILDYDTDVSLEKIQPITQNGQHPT
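Antagonism measured as reduced calcium response to an EC80 dopamine addition following 180 s compound pre-read; cells were inducible HEK293 Trex D1 plated overnight at 30 C, read kinetically at 1 cycle/sec.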
D1 potentiator: Potentiators of Human D1 Dopamine Receptor: qHTS | D(1A) dopamine receptor (Homo sapiens), P21728 | 0.036% of 360,000 active | potentiation, % at 10 µM | HEK293 TREx D1 cells, calcium flux, dopamine EC20 potentiation; in the data active means potentiation above about 30%; further: 0% is about no effect
D1 ag: Allosteric Agonists of the Human D1 Dopamine Receptor: qHTS. D(1A) dopamine receptor (Homo sapiens), P21728. HEK293 T-REx D1 cells, calcium flux, agonist mode. activation, % at 2 µM. 1% of 360,000 active; in the data active means activation above about 30%; further: 0% is about no effect
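Agonism was scored from calcium flux recorded over 180 s (1 read/s) after pintool compound addition, following a 10-cycle baseline. Cells were inducible force-coupled HEK293 TREx D1, plated overnight at 30 C and loaded with no-wash calcium dye.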
D3 ag: qHTS of D3 Dopamine Receptor Agonist: qHTS | AID 652048, 2013 | max activation, % | 0.58% of 410,000 active | D3R DiscoveRx beta-arrestin cells, luminescence, 90 min; in the data active means max activation above about 30%; further: 0% is about no effect
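Agonist mode: compounds and dopamine controls were applied to plated cells for 90 min at 37 degrees C after an overnight attachment at 1500 cells/well. Luminescent read-out followed 30 - 60 minutes at room temperature with DiscoveRx detection reagent.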
D3 antag: qHTS of D3 Dopamine Receptor Antagonist: qHTS | D(3) dopamine receptor (Homo sapiens), P35462 | D3R cells, DiscoveRx beta-arrestin luminescence, antagonist mode; stronger effect = lower value | max response, negative = inhibition, % | 2.5% of 360,000 active; in the data active means max response below about -50%; inconclusive means no clear call, values can overlap the other calls; further: on the % scale 0 is the no-effect control and ±100 the full control effect
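Cells expressing the human receptor were seeded at 1500 cells/well, incubated overnight at 37 degrees C in 5% CO2, then exposed to library compounds with dopamine controls for 90 minutes at 37 degrees C before luminescent detection.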
The depositor's hits bear a star; ? = inconclusive; . = not tested or not shown.

SMILES	D1 antagonist	D1 potentiator	D1 ag	D3 ag	D3 antag
CCC(NC(=O)c1ccc2nc(Cc3ccc(OC)cc3)oc2c1)c1ccncc1 (centres undefined)	-41.1*	-8.5	20.6	-8.7	22.5
O=[N+]([O-])c1cccc(SSc2cccc([N+](=O)[O-])c2)c1	.	.	.	-28.2	-68.9*
O=C(CSc1nc2c([nH]c3ccccc32)c(=O)n1-c1ccccc1F)Nc1cccc(C(F)(F)F)c1	-6.9	-5.8	3.8	0.7	.
Cc1cc(OCc2cc(C(=O)NCCN3CCCCC3CO)no2)cc(C)c1Cl (centres undefined)	-44.2*	-15.1	35.4*	-2.2	-15.5
CC(=O)Nc1ccc(NC(=O)C(C)OC(=O)c2ccc(N(C)C)cc2)cc1 (centres undefined)	-16.1	.	5.0	-10.4	-17.3
O=[S+]([O-])(c1ccc2c(c1)OCCO2)N1CCN([S+](=O)([O-])c2c(F)cc(Br)cc2F)CC1	9.8	4.5	1.7	.	.
COc1ccc(Cn2c(-c3ccccc3)nc3c(c(=O)c4ccccc4n3C)c2=O)cc1	6.4	40.4*	8.2	0.5	1.8
C=C1CCN([C@@H](Cc2ccccc2)C(=O)NCc2ccc(Cl)cc2)S(=O)(=O)c2ccccc21	.	.	.	-21.1	-55.8*
COc1ccc(CCn2c(C3CCCCC3)nc3c(c(=O)c4ccccc4n3C)c2=O)cc1	-39.3*	-2.4	126.5*	-9.5	-0.6
CC(=O)OCCCNc1cc(Sc2nc3ccccc3s2)c2nonc2c1[N+](=O)[O-]	11.6	-2.9	0.0	-17.0	-77.9*
COc1ccc(N2CCN(C(c3ccccc3OC)c3nnnn3C3CCCC3)CC2)cc1 (centres undefined)	-15.7	-1.2	1.9	5.8	36.3
N#CC1(Nc2ccc3ccccc3c2)CCCC1	.	.	.	-4.2	-7.0
COc1ccc(C2=NN(S(C)(=O)=O)C(c3cn(-c4ccccc4)nc3-c3cccs3)C2)cc1 (centres undefined)	21.5	-5.6	5.9	5.1	.
O=c1c(=O)n(-c2ccc(F)c(F)c2)ccn1Cc1ccc(F)cc1Cl	6.0	-2.1	3.6	1.0	.
O=C(NC12CC3CC(CC(C3)C1)C2)c1cc(F)c(F)c(F)c1F	19.8	11.6	5.4	9.2	-21.8
Cc1ccccc1-c1noc(-c2ccc(NCC3CCCO3)c([N+](=O)[O-])c2)n1 (centres undefined)	0.8	-0.5	1.8	0.6	.
COCCNC(=O)CCCn1c(SCC(=O)c2ccc(F)cc2)nc2c(sc3ccccc32)c1=O	2.1	-1.6	-0.4	-8.6	.
O=C(N[C@@H](Cc1ccc(O)cc1)C(=O)O)c1ccc(C(F)(F)F)cc1	5.4	-0.1	-1.9	44.4*	0.0
CCOc1ccc(NCc2nnc(SCc3ccccc3Cl)n2-c2ccccc2)cc1	-1.1	-3.7	1.2	-5.2	-20.9
Cc1ccc(C(=O)NC(CCc2ccccc2)C(=O)O)cc1 (centres undefined)	.	.	.	8.5	43.7
O=C(CSc1nc2ccccc2o1)Nc1ccccc1	-36.6*	-7.9	3.2	-0.1	21.1
FC(F)(F)c1cccc(NC(=S)Nc2ccc(Cl)c(Cl)c2)c1	-12.1	-1.6	11.1	-1.4	1.5
Cc1c(C(=O)O)sc2nc(-c3cccs3)cc(C(F)(F)F)c12	-11.0	2.9	1.6	-6.3	-10.4
CC(=O)c1cccc(NC(=O)COc2nsnc2N2CCOCC2)c1	-35.3*	-4.6	6.1	4.0	?
CCOc1ccc(-n2c(N)c(C(=O)NCc3ccco3)c3nc4ccccc4nc32)cc1	-6.3	2.7	2.9	-12.7	-79.4*
SMILES	D1 antagonist	D1 potentiator	D1 ag	D3 ag	D3 antag
COc1ccc(C(=O)Nc2ccc3c(c2)nc(CN2CCCC2)n3C)cc1	6.5	-3.5	3.7	44.9*	-16.9
COc1ccccc1C(=O)NCCC(=O)N1CCN(S(=O)(=O)c2ccc(Cl)cc2)CC1	-9.6	2.9	-1.6	9.8	15.8
Cc1nc2ncnn2c(C)c1Cc1ccccc1Cl	22.1	.	13.7	4.6	-82.3*
Cc1cccc(Cn2cccc2CNS(=O)(=O)c2ccccc2F)c1	-6.6	1.8	4.4	0.0	.
CCN(CCC(=O)Nc1cc([N+](=O)[O-])ccc1OC)Cc1ccccc1	30.8	-3.5	6.7	-24.7	-80.6*
CCOc1cc(C2C(C(=O)c3ccc(C)o3)=C(O)C(=O)N2CCc2ccccc2)ccc1O (centres undefined)	-5.8	-0.9	0.4	0.0	-56.3*

Screens deposited in PubChem BioAssay by National Center for Advancing Translational Sciences (NCATS).
